This is part of a sample that, as a whole, favours compounds with a hit. Of some 79,000 tested, about 15% had one in any assay. A number with no mark means an inactive call. Cut-off read from the data, not from the text of the source: active = growth inhibition above about 70%; inactive = the rest. Where a SMILES comes first, the peptide text is derived from it.
Assay: NCI Yeast Anticancer Drug Screen. Data for the rad50 strain (AID 155);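 note: 0% = growth of vehicle-only cultures of the same strain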
Conditions: S. cerevisiae rad50 strain growth inhibition; at 50.0 µM; stronger effect = higher value
Procedure, shortened: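 Growth of the mutant yeast was measured after compound exposure and referenced to vehicle-treated cultures.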
In the case of `CCOC(=O)CN=NNc1ccc([N+](=O)[O-])cc1`, the growth inhibition is reported as 10.3%.
Compound `CC(C)(C)CC(C)(C)c1cc2c(O)c(c1)Cc1cc(C(C)(C)CC(C)(C)C)cc(c1O)Cc1cc(C(C)(C)CC(C)(C)C)cc(c1O)Cc1cc(C(C)(C)CC(C)(C)C)cc(c1O)Cc1cc(C(C)(C)CC(C)(C)C)cc(c1O)C2` has a growth inhibition of 20.5%.
`COC(=O)c1c[nH]c(C=O)c1C` gave a growth inhibition of 15.8%.
For `COc1cc(C)c(N)cc1N`, the growth inhibition was -2.7%.
`O=C(NCC(=O)N1CCCC1C(=O)OC(=O)C1CCCN1C(=O)CNC(=O)OCc1ccccc1)OCc1ccccc1` (centres undefined) showed a growth inhibition of 44.3%.
In the case of `CC(=O)c1cccc(NC(=O)OC2CCCC(C)C2)c1` (centres undefined), the growth inhibition is reported as 29.8%.
For `Cc1cc(=O)[nH]c(NN2C(Cl)C(=O)C2c2cccc(Cl)c2)n1` (centres undefined), the growth inhibition was -5.85%.
Compound `CN(C)/C=C(/N=C(C#N)C#N)C1OCCO1` has a growth inhibition of 4.1%.
Compound `O=C(Nc1cccc2c1[nH]c1c(-c3ccccc3)nccc12)c1ccccc1[N+](=O)[O-]` has a growth inhibition of 58.1%.
`CC[n+]1c(-c2ccccc2)c2cc(NCCCN)ccc2c2ccc(N)cc21` gave a growth inhibition of 33%.
For `COc1ccc(CC[N+]2=Cc3cc(OC)c(OC)cc3CC2)cc1OC`, the growth inhibition was -0.9%.
For `CC(C)CC(NC(=O)C(NC(=O)C(N)C(C)O)C(C)C)C(=O)O` (stereo not drawn) (H-Thr-Val-Leu-OH; configuration not given here), the growth inhibition was 5.9%.
Work on `CN1CCOC(=O)C(C#N)=C1c1ccccc1` yielded a growth inhibition of -26.5%.
Compound `CCN(CC)CCn1c2ccccc2c(=O)c2c(O)ccc(O)c21` has a growth inhibition of 14.8%.
